Data taken from paper PMC10812921, “Transcriptional Coactivator BOB1 (OBF1, OCA-B) Modulates the Specificity of DNA Recognition by the POU-Domain Factors OCT1 and OCT2 in a Monomeric Configuration”.

Experiments:
POU1 (OCT1 POU domain) = POU1 (OCT1 POU domain) (human, UniProt P14859 260-458); test: EMSA-SELEX-seq; no BOB1; 20 mM Tris-HCl pH 7.6, 140 mM NaCl, 10% glycerol, 0.5 mM EDTA, 0.05% Triton X-100, 0.1 mg/mL BSA, 0.1 mg/mL poly(dI-dC), 5 mM DTT, room temperature, 20 min; high values mean tight binding; conditions: protein: recombinant; dsDNA, one strand shown
Chain of POU1 (OCT1 POU domain) (P14859 260-458): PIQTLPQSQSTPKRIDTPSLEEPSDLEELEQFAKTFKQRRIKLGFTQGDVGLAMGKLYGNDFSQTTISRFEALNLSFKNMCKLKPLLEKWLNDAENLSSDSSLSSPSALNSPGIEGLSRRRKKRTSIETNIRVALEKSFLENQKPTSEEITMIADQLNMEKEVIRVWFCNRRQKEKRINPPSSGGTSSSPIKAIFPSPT
Method in brief: (§1)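 Binding preference means the percentage of sequenced 8-mers matching a motif pattern. Tagged POU-domain proteins (30 ng), expressed in E. coli BL21, purified under denaturing conditions and renatured, were mixed with 300 ng of a PCR-amplified double-stranded random 35-nt library, with or without 28 ng coactivator protein, for 20 min at RT in 20 μL Tris–HCl pH 7.6 binding buffer. Selection was repeated over four rounds of excising complex bands from native 6% PAGE, eluting and PCR amplification, followed by Illumina sequencing.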

[1] = biological target: POU1 (OCT1 POU domain);BOB1 (OBF1, OCA-B) (human;human, UniProt P14859;Q16633 260-458;1-256, |); test: EMSA-SELEX-seq; with BOB1 (ternary complex band); 20 mM Tris-HCl pH 7.6, 140 mM NaCl, 10% glycerol, 0.5 mM EDTA, 0.05% Triton X-100, 0.1 mg/mL BSA, 0.1 mg/mL poly(dI-dC), 5 mM DTT, room temperature, 20 min; high values mean tight binding; conditions: protein: recombinant;recombinant; copies: 1;1; dsDNA, one strand shown
Method in brief: as §1

[2] = biological target: T1, POU2 (OCT2 POU domain);BOB1 (OBF1, OCA-B) (human;human, UniProt P09086;Q16633 175-386;1-256, |); test: as above; conditions: protein: recombinant;recombinant; copies: 1;1; dsDNA, one strand shown
T1 sequence 1: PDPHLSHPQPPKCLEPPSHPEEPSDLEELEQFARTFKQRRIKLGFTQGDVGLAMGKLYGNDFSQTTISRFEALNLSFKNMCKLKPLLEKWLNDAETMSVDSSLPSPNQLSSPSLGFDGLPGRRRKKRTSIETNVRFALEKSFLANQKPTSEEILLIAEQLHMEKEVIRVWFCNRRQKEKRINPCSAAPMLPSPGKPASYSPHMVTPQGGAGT
T1 sequence 2: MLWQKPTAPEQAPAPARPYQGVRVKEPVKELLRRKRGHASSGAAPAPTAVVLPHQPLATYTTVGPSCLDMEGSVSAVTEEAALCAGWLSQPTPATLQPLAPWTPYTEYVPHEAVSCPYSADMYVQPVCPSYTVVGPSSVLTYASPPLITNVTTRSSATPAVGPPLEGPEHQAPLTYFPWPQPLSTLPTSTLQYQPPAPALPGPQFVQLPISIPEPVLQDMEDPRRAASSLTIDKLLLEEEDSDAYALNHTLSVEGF
Method in brief: as §1

POU2 (OCT2 POU domain) = biological target: T2, POU2 (OCT2 POU domain) (human, UniProt P09086 175-386); test: EMSA-SELEX-seq; no BOB1; 20 mM Tris-HCl pH 7.6, 140 mM NaCl, 10% glycerol, 0.5 mM EDTA, 0.05% Triton X-100, 0.1 mg/mL BSA, 0.1 mg/mL poly(dI-dC), 5 mM DTT, room temperature, 20 min; high values mean tight binding; conditions: protein: recombinant; dsDNA, one strand shown
T2 sequence: T1 sequence 1
Method in brief: as §1

Sequence	binding signal (POU1 (OCT1 POU domain))	binding signal [1]	binding signal [2]	binding signal (POU2 (OCT2 POU domain))
AGCCCAAG	0.0111 % of ANNNNAAN 8-mers	0.0129 % of ANNNNAAN 8-mers	0.0124 % of ANNNNAAN 8-mers	
AACTTAAC	0.0294 % of ANNNNAAN 8-mers	0.0234 % of ANNNNAAN 8-mers	0.0248 % of ANNNNAAN 8-mers	0.0288 % of ANNNNAAN 8-mers
ACGACAAC	0.0126 % of ANNNNAAN 8-mers	0.0133 % of ANNNNAAN 8-mers	0.0149 % of ANNNNAAN 8-mers	0.0132 % of ANNNNAAN 8-mers
AAAGTAAC	0.0439 % of ANNNNAAN 8-mers	0.0605 % of ANNNNAAN 8-mers	0.0537 % of ANNNNAAN 8-mers	0.0437 % of ANNNNAAN 8-mers
ATTCTAAA	0.0946 % of ANNNNAAN 8-mers	0.0542 % of ANNNNAAN 8-mers	0.0726 % of ANNNNAAN 8-mers	0.123 % of ANNNNAAN 8-mers
AGTTAAAA	0.0778 % of ANNNNAAN 8-mers	0.0831 % of ANNNNAAN 8-mers	0.0537 % of ANNNNAAN 8-mers	0.0915 % of ANNNNAAN 8-mers
ACCCGAAA	0.0172 % of ANNNNAAN 8-mers	0.0168 % of ANNNNAAN 8-mers	0.014 % of ANNNNAAN 8-mers	0.019 % of ANNNNAAN 8-mers
ACGGTAAC	0.0164 % of ANNNNAAN 8-mers	0.0144 % of ANNNNAAN 8-mers	0.0239 % of ANNNNAAN 8-mers	0.0259 % of ANNNNAAN 8-mers
ACCTAAAG	0.0145 % of ANNNNAAN 8-mers	0.0219 % of ANNNNAAN 8-mers	0.0223 % of ANNNNAAN 8-mers	0.0173 % of ANNNNAAN 8-mers
AGGAAAAA	0.134 % of ANNNNAAN 8-mers	0.18 % of ANNNNAAN 8-mers	0.102 % of ANNNNAAN 8-mers	0.0909 % of ANNNNAAN 8-mers
ATAATAAA	0.194 % of ANNNNAAN 8-mers	0.117 % of ANNNNAAN 8-mers	0.0999 % of ANNNNAAN 8-mers	0.251 % of ANNNNAAN 8-mers
ACCAGAAG	0.0137 % of ANNNNAAN 8-mers	0.018 % of ANNNNAAN 8-mers	0.0215 % of ANNNNAAN 8-mers	0.0167 % of ANNNNAAN 8-mers
ACGTCAAC	0.013 % of ANNNNAAN 8-mers	0.0187 % of ANNNNAAN 8-mers	0.0165 % of ANNNNAAN 8-mers	0.0173 % of ANNNNAAN 8-mers
ACGCTAAT	0.108 % of ANNNNAAN 8-mers	0.046 % of ANNNNAAN 8-mers	0.0611 % of ANNNNAAN 8-mers	0.14 % of ANNNNAAN 8-mers
ACCCCAAA	0.0198 % of ANNNNAAN 8-mers	0.0109 % of ANNNNAAN 8-mers	0.0124 % of ANNNNAAN 8-mers	0.0104 % of ANNNNAAN 8-mers
ACTCCAAC	0.0126 % of ANNNNAAN 8-mers	0.0113 % of ANNNNAAN 8-mers	0.0198 % of ANNNNAAN 8-mers	
ATCCAAAG	0.0427 % of ANNNNAAN 8-mers	0.0566 % of ANNNNAAN 8-mers	0.0446 % of ANNNNAAN 8-mers	0.0397 % of ANNNNAAN 8-mers
ACGAAAAG	0.032 % of ANNNNAAN 8-mers	0.046 % of ANNNNAAN 8-mers	0.0413 % of ANNNNAAN 8-mers	0.0368 % of ANNNNAAN 8-mers
ATCAAAAA	0.061 % of ANNNNAAN 8-mers	0.0851 % of ANNNNAAN 8-mers	0.0636 % of ANNNNAAN 8-mers	0.0702 % of ANNNNAAN 8-mers
AAAAAAAC	0.0583 % of ANNNNAAN 8-mers	0.0784 % of ANNNNAAN 8-mers	0.0512 % of ANNNNAAN 8-mers	0.0593 % of ANNNNAAN 8-mers
ACCTGAAC	0.021 % of ANNNNAAN 8-mers	0.0113 % of ANNNNAAN 8-mers	0.0215 % of ANNNNAAN 8-mers	
AAGACAAT	0.0477 % of ANNNNAAN 8-mers	0.0382 % of ANNNNAAN 8-mers	0.0405 % of ANNNNAAN 8-mers	0.0478 % of ANNNNAAN 8-mers
AGATAAAC	0.04 % of ANNNNAAN 8-mers	0.0519 % of ANNNNAAN 8-mers	0.0487 % of ANNNNAAN 8-mers	0.0506 % of ANNNNAAN 8-mers
AAATAAAA	0.177 % of ANNNNAAN 8-mers	0.199 % of ANNNNAAN 8-mers	0.171 % of ANNNNAAN 8-mers	0.177 % of ANNNNAAN 8-mers
AAATGAAC	0.115 % of ANNNNAAN 8-mers	0.11 % of ANNNNAAN 8-mers	0.141 % of ANNNNAAN 8-mers	0.102 % of ANNNNAAN 8-mers
AATTCAAT	0.121 % of ANNNNAAN 8-mers	0.0948 % of ANNNNAAN 8-mers	0.125 % of ANNNNAAN 8-mers	0.125 % of ANNNNAAN 8-mers
ATAGTAAT	0.116 % of ANNNNAAN 8-mers	0.0702 % of ANNNNAAN 8-mers	0.0867 % of ANNNNAAN 8-mers	0.148 % of ANNNNAAN 8-mers
AAGGGAAC	0.0389 % of ANNNNAAN 8-mers	0.0363 % of ANNNNAAN 8-mers	0.0305 % of ANNNNAAN 8-mers	0.0506 % of ANNNNAAN 8-mers
AACCAAAT	0.166 % of ANNNNAAN 8-mers	0.257 % of ANNNNAAN 8-mers	0.18 % of ANNNNAAN 8-mers	0.121 % of ANNNNAAN 8-mers
ATATAAAA	0.103 % of ANNNNAAN 8-mers	0.101 % of ANNNNAAN 8-mers	0.0702 % of ANNNNAAN 8-mers	0.102 % of ANNNNAAN 8-mers
